Data from ChEMBL document CHEMBL1961873, “Compounds: GSK PKIS; Assays: Nanosyn kinase panel” (2012).

Tests used:
[1] = target: Ribosomal protein S6 kinase alpha-6 (Homo sapiens) (UniProt Q9UK32); details: at 1 µM;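 note: each value is a mean inhibition of RSK4 from a GSK PKIS panel screen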
[2] = target: T1, Serine/threonine-protein kinase Sgk1 (Homo sapiens) (UniProt O00141); details: at 0.1 µM
T1 sequence (whole entry): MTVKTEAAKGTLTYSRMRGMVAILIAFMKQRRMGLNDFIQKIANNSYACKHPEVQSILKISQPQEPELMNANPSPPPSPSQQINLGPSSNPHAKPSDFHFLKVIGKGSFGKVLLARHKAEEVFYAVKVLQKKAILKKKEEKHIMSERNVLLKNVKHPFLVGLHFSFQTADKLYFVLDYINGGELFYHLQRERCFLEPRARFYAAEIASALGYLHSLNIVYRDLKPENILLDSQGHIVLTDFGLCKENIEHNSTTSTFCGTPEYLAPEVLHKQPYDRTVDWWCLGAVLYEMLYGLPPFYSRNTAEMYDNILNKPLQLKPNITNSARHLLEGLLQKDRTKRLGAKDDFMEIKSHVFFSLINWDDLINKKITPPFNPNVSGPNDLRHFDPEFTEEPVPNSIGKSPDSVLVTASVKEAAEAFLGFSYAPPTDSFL

[3] = target: T1, Serine/threonine-protein kinase Sgk1 (Homo sapiens); details: at 1 µM
[4] = target: T2, Serine/threonine-protein kinase Sgk2 (Homo sapiens) (UniProt Q9HBY8); details: at 0.1 µM
T2 sequence (whole entry): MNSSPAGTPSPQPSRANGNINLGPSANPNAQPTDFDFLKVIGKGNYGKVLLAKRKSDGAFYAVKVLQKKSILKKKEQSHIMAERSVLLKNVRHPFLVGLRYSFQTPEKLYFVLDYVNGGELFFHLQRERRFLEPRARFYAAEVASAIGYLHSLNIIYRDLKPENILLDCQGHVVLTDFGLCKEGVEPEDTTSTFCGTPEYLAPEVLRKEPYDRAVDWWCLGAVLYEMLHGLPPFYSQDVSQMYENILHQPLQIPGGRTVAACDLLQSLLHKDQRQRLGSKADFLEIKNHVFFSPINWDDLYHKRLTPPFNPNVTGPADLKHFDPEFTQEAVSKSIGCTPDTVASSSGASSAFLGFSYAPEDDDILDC

[5] = target: T2, Serine/threonine-protein kinase Sgk2 (Homo sapiens); details: at 1 µM
[6] = target: T3, Serine/threonine-protein kinase Sgk3 (Homo sapiens) (UniProt Q96BR1); details: at 0.1 µM
T3 sequence (whole entry): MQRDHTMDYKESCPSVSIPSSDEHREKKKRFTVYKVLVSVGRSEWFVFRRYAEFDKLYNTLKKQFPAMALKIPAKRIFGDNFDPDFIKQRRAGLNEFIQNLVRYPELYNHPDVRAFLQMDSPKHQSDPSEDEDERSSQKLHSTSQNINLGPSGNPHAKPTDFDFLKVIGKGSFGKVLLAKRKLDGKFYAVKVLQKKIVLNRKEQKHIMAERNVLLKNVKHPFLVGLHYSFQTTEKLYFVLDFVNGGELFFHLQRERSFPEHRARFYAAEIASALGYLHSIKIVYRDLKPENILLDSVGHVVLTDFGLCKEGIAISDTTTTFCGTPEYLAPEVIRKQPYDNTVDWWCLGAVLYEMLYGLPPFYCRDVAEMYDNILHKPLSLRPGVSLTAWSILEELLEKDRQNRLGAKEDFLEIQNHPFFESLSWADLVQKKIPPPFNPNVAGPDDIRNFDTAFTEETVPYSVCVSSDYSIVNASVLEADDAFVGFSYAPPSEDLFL

[7] = target: T3, Serine/threonine-protein kinase Sgk3 (Homo sapiens); details: at 1 µM
[8] = target: 5'-AMP-activated protein kinase catalytic subunit alpha-1 (Homo sapiens) (UniProt Q13131); details: at 0.1 µM
5'-AMP-activated protein kinase catalytic subunit alpha-1 (Homo sapiens), sequence (Q13131 whole entry, looked up): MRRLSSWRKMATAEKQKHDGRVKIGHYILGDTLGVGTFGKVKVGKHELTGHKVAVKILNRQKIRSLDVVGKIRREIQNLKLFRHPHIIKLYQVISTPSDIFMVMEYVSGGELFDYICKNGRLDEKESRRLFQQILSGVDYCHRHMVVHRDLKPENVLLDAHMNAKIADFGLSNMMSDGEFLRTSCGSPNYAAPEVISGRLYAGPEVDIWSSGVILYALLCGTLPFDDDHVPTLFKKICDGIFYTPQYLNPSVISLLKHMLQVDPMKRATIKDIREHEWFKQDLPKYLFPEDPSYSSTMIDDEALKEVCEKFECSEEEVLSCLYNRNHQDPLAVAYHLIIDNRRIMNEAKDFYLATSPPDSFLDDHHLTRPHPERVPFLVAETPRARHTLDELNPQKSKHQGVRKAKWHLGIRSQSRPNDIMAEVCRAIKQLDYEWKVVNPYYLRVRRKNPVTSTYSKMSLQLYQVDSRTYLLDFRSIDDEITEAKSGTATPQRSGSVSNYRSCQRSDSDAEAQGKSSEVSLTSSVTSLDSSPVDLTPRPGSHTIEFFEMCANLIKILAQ

[9] = target: 5'-AMP-activated protein kinase catalytic subunit alpha-1 (Homo sapiens) (UniProt Q13131); details: at 1 µM
[10] = target: 5'-AMP-activated protein kinase catalytic subunit alpha-2 (Homo sapiens) (UniProt P54646); details: at 0.1 µM;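 note: mean inhibition measured on the AMPK complex of alpha2, beta1 and gamma1 subunits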
5'-AMP-activated protein kinase catalytic subunit alpha-2 (Homo sapiens), sequence (P54646 whole entry, looked up): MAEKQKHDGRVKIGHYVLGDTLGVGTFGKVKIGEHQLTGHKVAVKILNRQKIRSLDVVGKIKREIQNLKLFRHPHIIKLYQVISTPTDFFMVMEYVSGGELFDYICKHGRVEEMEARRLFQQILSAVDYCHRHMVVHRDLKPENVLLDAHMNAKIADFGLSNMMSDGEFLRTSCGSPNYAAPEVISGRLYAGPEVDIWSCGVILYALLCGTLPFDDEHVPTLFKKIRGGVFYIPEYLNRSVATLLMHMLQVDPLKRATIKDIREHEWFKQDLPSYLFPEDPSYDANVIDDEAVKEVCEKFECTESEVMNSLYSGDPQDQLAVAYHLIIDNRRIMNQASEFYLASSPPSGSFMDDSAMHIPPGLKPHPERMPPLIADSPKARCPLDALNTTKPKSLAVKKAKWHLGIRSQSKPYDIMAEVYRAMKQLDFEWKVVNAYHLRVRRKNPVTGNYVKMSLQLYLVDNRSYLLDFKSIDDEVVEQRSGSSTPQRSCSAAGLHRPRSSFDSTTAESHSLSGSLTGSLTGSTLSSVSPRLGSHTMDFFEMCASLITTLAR

Ribosomal protein S6 kinase alpha-6 (Homo sapiens), sequence (Q9UK32 whole entry): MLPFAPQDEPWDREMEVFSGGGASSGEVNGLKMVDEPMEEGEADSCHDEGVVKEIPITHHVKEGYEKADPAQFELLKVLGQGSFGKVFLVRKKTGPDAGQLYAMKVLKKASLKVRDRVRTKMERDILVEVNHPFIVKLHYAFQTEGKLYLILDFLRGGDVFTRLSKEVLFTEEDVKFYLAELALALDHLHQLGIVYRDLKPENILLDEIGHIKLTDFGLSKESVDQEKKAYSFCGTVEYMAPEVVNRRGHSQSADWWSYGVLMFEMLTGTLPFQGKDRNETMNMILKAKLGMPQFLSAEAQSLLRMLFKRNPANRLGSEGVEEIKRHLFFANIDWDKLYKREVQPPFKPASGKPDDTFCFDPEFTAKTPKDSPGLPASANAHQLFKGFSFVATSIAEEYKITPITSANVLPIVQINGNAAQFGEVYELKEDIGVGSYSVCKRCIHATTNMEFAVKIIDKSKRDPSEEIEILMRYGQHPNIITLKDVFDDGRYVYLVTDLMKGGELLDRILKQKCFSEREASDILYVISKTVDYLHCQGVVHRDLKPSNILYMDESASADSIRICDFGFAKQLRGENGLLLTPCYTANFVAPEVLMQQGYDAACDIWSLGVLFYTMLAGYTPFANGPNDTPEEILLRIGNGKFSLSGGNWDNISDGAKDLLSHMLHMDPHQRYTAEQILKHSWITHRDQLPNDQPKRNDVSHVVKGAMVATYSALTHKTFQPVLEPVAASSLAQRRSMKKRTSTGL

Structure (SMILES) | inhibition [1] | inhibition [2] | inhibition [3] | inhibition [4] | inhibition [5] | inhibition [6] | inhibition [7] | inhibition [8] | inhibition [9] | inhibition [10]
COc1cccc(-c2c[nH]c3c(N/N=C/c4ccncc4)ncnc23)c1 | 10.6% | 4.36% | 19.1% | 4.85% | 18.2% | 2.69% | 1.84% | 1.39% | 6.84% | 0.02%
CCCN(CCS(C)(=O)=O)Cc1ccc(-c2ccc3ncnc(Nc4ccc(OCc5cccc(F)c5)c(Cl)c4)c3c2)o1 | 0.41% | 0.88% | 2.15% | 0.16% | -0.86% | 2.21% | 1.28% | 0.05% | 1.68% | 2.47%
CN(C)CCOc1ccc(-c2nc(-c3ccncc3)c(-c3ccc4c(c3)CC/C4=N\O)[nH]2)cc1 | 2.06% | 2.17% | 4.78% | 2.44% | 5.4% | 2.89% | 4.02% | 2.12% | 5.29% | -0.6%
CC(=O)NCc1cccc(C#Cc2cncnc2Nc2ccc(OCc3cccc(F)c3)c(Cl)c2)c1 | 1.01% | 0.94% | 0.99% | 4.36% | -2.04% | -1.07% | 1.92% | 1.28% | 3.03% | 2.22%
FC(F)(F)c1cccc(-c2nn3ncccc3c2-c2ccnc(Nc3ccc4c(c3)OCCO4)n2)c1 | 2.56% | 1.35% | 1.1% | -3.49% | 0.76% | 5.14% | 1.47% | 1.41% | 0.35% | 0.93%
COc1cc2ncn(-c3cc(OCc4ccccc4C(F)(F)F)c(C(=O)N(C)C)s3)c2cc1OC | 0.1% | 0.62% | 1.02% | 1.9% | -0.51% | 0.08% | -0.88% | -0.68% | -0.02% | -0.26%
c1ccc(-c2nc3n(c2-c2ccc4c(c2)OCO4)CCC3)nc1 | 0.77% | 1.69% | 3.45% | 2.66% | 2.94% | 2.37% | 3.36% | 1.01% | 2.34% | 3.38%
CCCN1CCC(c2ccc(Nc3nc(Nc4cc(F)ccc4C(N)=O)c4cc[nH]c4n3)c(OC)c2)CC1 | 63.4% | 3.17% | 13.8% | 4.48% | 5.14% | 3.22% | 4.03% | 5.5% | 26.9% | 3.42%
CC(=O)Nc1cccc(C#Cc2cncnc2Nc2ccc(OCc3cccc(F)c3)c(Cl)c2)c1 | 1.39% | 3.01% | 2.43% | -0.35% | 2.06% | 2.61% | -0.92% | 1.72% | -0.52% | 2.44%
COc1cc2c(cc1Nc1nc(Nc3ccsc3C(N)=O)c3cc[nH]c3n1)N(C(=O)CN(C)C)CCC2(C)C | 49.6% | 3.7% | 4.59% | 2.95% | 2.79% | 2.75% | 4.25% | 6.5% | 7.07% | 6.92%
CNC(=O)c1cncc(/C=C/c2ccccc2Cl)c1 | 0.65% | 0.52% | 3.45% | 3.22% | 1.73% | 2.89% | 3.36% | 1.03% | 2.25% | -2.07%
CCn1c(-c2nonc2N)nc2ccccc21 | 10.4% | 4.57% | 5.48% | -0.51% | 9.28% | 2.3% | 23.6% | 3.06% | 1.63% | 0.31%
c1ccc(COc2ccc(Nc3ncnc4ccc(-c5ccco5)cc34)cc2)cc1 | -0.53% | 1.43% | 0.51% | -1.79% | 2.2% | -0.56% | 0.58% | 0.67% | 2.29% | -2.52%
COC(=O)Nc1nc2ccc(Oc3ccc(NC(=O)Nc4cccc(Cl)c4)cc3)cc2[nH]1 | -1.02% | 0.53% | 0.15% | 1.28% | -2.41% | 0.38% | 0.61% | 0.94% | 0.58% | 1.29%
COc1ccc(CNC(=O)c2ccc(-c3cc(-c4nnc(C)o4)ccc3C)cc2)cc1 | 0.1% | 5.7% | 6.79% | 4.8% | 8.78% | 7.73% | 8.7% | 0.41% | 5.85% | 2.84%
CC(C)COC(=O)c1ccc2c(c1)/C(=C/Nc1ccc(S(N)(=O)=O)cc1)C(=O)N2 | 39.3% | 1.25% | 19% | 1.33% | 1.89% | 1.37% | 3.19% | 23.4% | 72.3% | 5.83%
CC(C)(CO)CNC(=O)c1ccc2c(c1)/C(=N/Nc1ccc(S(N)(=O)=O)cc1)C(=O)N2 | 9.45% | 0.94% | 8.72% | 0.65% | 3.3% | -2.66% | 3.04% | 26% | 72.3% | 6.91%

Structure (SMILES) | inhibition [1] | inhibition [2] | inhibition [3] | inhibition [4] | inhibition [5] | inhibition [6] | inhibition [7] | inhibition [8] | inhibition [9] | inhibition [10]
N#Cc1c(NC(=O)c2ccc(F)cc2)sc2c1CCCC2 | 0.81% | 0.29% | 2.65% | -3.36% | 0.76% | -0.34% | 1.54% | 1.88% | 1.54% | 0.31%
CN1CCC(n2cnc(-c3ccc(F)cc3)c2-c2ccnc(N)n2)CC1 | 3.17% | 2.03% | 5.81% | 0.15% | 7.47% | 2.25% | 2.99% | 2.2% | 7.91% | -1.23%
CCn1c(-c2nonc2N)nc2c(C#CC(C)(C)O)ncc(OC3CCNCC3)c21 | 5.51% | 2.06% | 4.36% | 5.71% | 16.4% | 11.2% | 53.4% | 40.5% | 82.6% | 12.1%
COc1ccc(-c2oc3ncnc(N)c3c2-c2ccc(NC(=O)Nc3cc(C(F)(F)F)ccc3F)cc2)cc1 | 17.4% | 3.83% | 8.65% | 4.57% | 4.27% | 3.71% | 4.09% | 4.2% | 8.8% | 1.55%
Fc1cccc(COc2ccc(Nc3ncnc4sc(-c5ccco5)cc34)cc2Cl)c1 | 1.67% | 2.84% | 3.04% | 1.55% | 0.68% | 4.19% | 4.61% | 2.46% | 4.38% | 4.1%
Cc1ccc(O)cc1Nc1ccnc2cc(-c3ccccn3)ccc12 | 1.1% | 3.35% | 0.75% | 4.28% | 0.49% | 4.38% | 1.94% | 4.22% | 4.05% | 1.74%
COC(=O)Nc1nc2ccc(S(=O)(=O)c3ccc(NC(=O)Nc4cc(C(F)(F)F)ccc4F)cc3)cc2[nH]1 | 1.27% | 3.1% | 0.95% | 3.28% | 0.53% | 2.89% | 1.57% | 1.79% | 1.58% | 2.21%
[O-][S+]1CCN(Cc2ccc(-c3ccc4ncnc(Nc5ccc(OCc6cccc(F)c6)c(Cl)c5)c4c3)o2)CC1 | 1.89% | 3.42% | 4% | -0.64% | 2.65% | 4.53% | 3.72% | 3.59% | 5.6% | 5.66%
Fc1ccc(-c2nn3ncccc3c2-c2ccnc(Nc3ccc4c(c3)OCCO4)n2)cc1 | 5.49% | 3.85% | 3.42% | 0.17% | 0.65% | 4.45% | 0.8% | 3% | 1.48% | 3.53%
COc1ccc(-c2cc3c(N)ncnc3o2)cc1 | 1.58% | 0.5% | -0.33% | -1.01% | 1.43% | -1.34% | -2.55% | 0.03% | 0.8% | 0.21%
Nc1nc(-c2ccc(F)cc2)c(-c2ccc3ncccc3n2)s1 | 3.36% | 2.87% | 4.24% | 4.24% | 4.34% | 4.05% | 3.66% | 3.33% | 5.29% | 1.85%
CC1=C(C(=O)Nc2cc(Cl)c3[nH]ncc3c2)C(c2ccc(C(F)(F)F)cc2)CC(=O)N1 (stereo not given) | 36.4% | 4.9% | 17.9% | 4.31% | 12.5% | 8.68% | 34.4% | 18.4% | 62.2% | 5.35%
c1cc(-c2cnn3nc(N4CCOCC4)ccc23)nc(NC2CC2)n1 | 10.5% | 2.27% | 3.4% | 9.24% | 9.02% | 4.38% | 2.23% | 4.11% | 6.88% | -0.07%
COc1ccc2c(-c3ccnc(Nc4cccc(OC(F)(F)F)c4)n3)cnn2n1 | 3.03% | 3.35% | 2.06% | 6.82% | 9.02% | 5.66% | 4.44% | 4.09% | 7.03% | -7%
N#Cc1c(NC(=O)CN2CCOCC2)sc2c1CCCC2 | 1.35% | 0.28% | 5.76% | 2.3% | 4.38% | 3.14% | 4.05% | 3.31% | 4.25% | 1.66%
CCOc1ccc2c(-c3ccnc(Nc4cccc(C(F)(F)F)c4)n3)cnn2n1 | -0.99% | 1.25% | 0.13% | 2.25% | 0.87% | 0.95% | 2.4% | 2.48% | 2.09% | 0.22%
